# Laboratory results from a collection of fitness landscapes (doi:10.1016/j.celrep.2020.107928).
# Over roughly 81,000 sequences, “one-hybrid fitness for binding parS DNA” has its median near -0.17; the highest 2% begin near 0.51. Shown is part of a subset that was picked to be rich in the highest values.
# B1: Caulobacter ParB omega fusion; a variant is named by its letters at X, in order, B8GW30 (parent)
# chain: MESVVVGEPGMSEGRRGLGRGLSALLGEVDAAPAQAPGEQLGGSREAPIEILQRNPDQPRRTFREEDLEDLSNSIREKGVLQPILVRPSPDTAGEYQIVAGERAWRAAQRAGLKTVPIMVRELDDLAVLEIGIIENVQRADLNVLEEALSYKVLMEKFERTQENIAQTIGKSXSHVANXMRLLXLPDEVQSYLVSGELTAXHARAIAAAADPVALAKQIIEGGLSVRETEALARKAPNLSAGKSKGGRPPRVKDTDTQALESDLSSVLGLDVSIDHRGSTGTLTITYATLEQLDDLCNRLTRGI
# Variants of: B1
# Assay: one-hybrid fitness for binding parS DNA (scaled: cognate 1, non-cognate 0); higher = stronger binding
# Settings: with parS DNA site
# Summary of the method: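 Pre- and post-selection plasmids were Illumina-sequenced, three replicate libraries were pooled, and any variant with under 10 reads was removed. The libraries were Caulobacter ParB with four specificity codons randomised, selected in E. coli USO through a HIS3 reporter whose site is 19 bp from the promoter. Cells grew 48 hours at 37°C on M9 without histidine, with 0.1 mM IPTG and 5 mM 3-AT. Fitness is the log change in variant-to-wild-type read ratio, rescaled against cognate and non-cognate.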
row,Variant,one-hybrid fitness for binding parS DNA
1,FAKY,≤ 0.2
2,LKTR,≤ 0.2
3,PGLR,≤ 0.2
4,RVDD,≤ 0.2
5,RVWR,≤ 0.2
6,RVLQ,≤ 0.2
7,RVQT,0.913
8,RVQN,0.417
9,RVDT,0.741
10,RVWF,0.25
11,RVWT,0.886
12,RVLT,0.92
13,RVQP,≤ 0.2
14,RVLM,0.309
15,RVDH,≤ 0.2
16,PFSC,≤ 0.2
17,GKMI,≤ 0.2
18,LFDL,≤ 0.2
19,TQEV,≤ 0.2
20,RKRY,0.422
21,FSIS,≤ 0.2
22,RVGD,≤ 0.2
23,RVNT,0.899
24,RVGN,0.451

row,Variant,one-hybrid fitness for binding parS DNA
1,RVGT,0.924
2,RVCM,0.382
3,RVCY,0.462
4,RVNP,≤ 0.2
5,RVCT,0.926
6,RVNH,≤ 0.2
7,PRGK,≤ 0.2
8,VWDG,≤ 0.2
9,IEKT,≤ 0.2
10,VALY,≤ 0.2
11,GQET,≤ 0.2
12,SLYK,≤ 0.2
13,GKPL,≤ 0.2
14,RAEI,≤ 0.2
15,RCET,0.758
16,RAET,0.68
17,RAEK,≤ 0.2
18,RPET,≤ 0.2
19,RHET,0.734
20,RDET,≤ 0.2
21,RHEM,0.214
22,RRET,0.674
23,RHEK,≤ 0.2
24,EKRG,≤ 0.2

row,Variant,one-hybrid fitness for binding parS DNA
1,SQQG,≤ 0.2
2,TPYC,≤ 0.2
3,VTLR,≤ 0.2
4,QKRV,≤ 0.2
5,QSKN,≤ 0.2
6,QNAM,≤ 0.2
7,EGGH,≤ 0.2
8,VPIN,≤ 0.2
9,DWQR,≤ 0.2
10,RIET,0.709
11,PFET,≤ 0.2
12,RMEF,≤ 0.2
13,REET,≤ 0.2
14,RSET,0.653
15,RMET,0.731
16,RIEK,≤ 0.2
17,RFET,0.655
18,RMEM,0.309
19,EFET,≤ 0.2
20,RIEF,≤ 0.2
21,RGET,0.308
22,PTPR,≤ 0.2
23,QSVP,≤ 0.2
24,AQRA,≤ 0.2

row,Variant,one-hybrid fitness for binding parS DNA
1,WPTL,≤ 0.2
2,GPKW,≤ 0.2
3,RKEY,0.401
4,RTEP,≤ 0.2
5,RLEY,0.458
6,RLET,0.783
7,RLEK,≤ 0.2
8,RTET,0.75
9,RKET,0.799
10,RKER,≤ 0.2
11,RTEN,0.349
12,AEWH,≤ 0.2
13,ISIL,≤ 0.2
14,LPPC,≤ 0.2
15,TELP,≤ 0.2
16,PLFM,≤ 0.2
17,HICT,≤ 0.2
18,SMNV,≤ 0.2
19,SGQL,≤ 0.2
20,LYHP,≤ 0.2
21,RSQA,0.555
22,RCQA,0.593
23,RTQA,0.627
24,RHQA,0.5

row,Variant,one-hybrid fitness for binding parS DNA
1,RGQA,0.364
2,NTQA,≤ 0.2
3,RWQA,0.404
4,RDQA,≤ 0.2
5,DTQA,≤ 0.2
6,RMQA,0.574
7,VRKH,≤ 0.2
8,GAVT,≤ 0.2
9,RVVL,≤ 0.2
10,YEHG,≤ 0.2
11,GAFN,≤ 0.2
12,CTDH,≤ 0.2
13,PIDR,≤ 0.2
14,SPPW,≤ 0.2
15,IYKI,≤ 0.2
16,CLQA,≤ 0.2
17,NLQA,≤ 0.2
18,RLQA,0.616
19,KMPV,≤ 0.2
20,KSYG,≤ 0.2
21,MYPR,≤ 0.2
22,AHSN,≤ 0.2
23,MNDG,≤ 0.2
24,QPYH,≤ 0.2

row,Variant,one-hybrid fitness for binding parS DNA
1,TMHS,≤ 0.2
2,PTQT,≤ 0.2
3,RAVH,0.202
4,RAVS,0.986
5,RAKS,0.874
6,RAKH,0.239
7,RAVD,≤ 0.2
8,RAKP,≤ 0.2
9,TSEV,≤ 0.2
10,RRHL,≤ 0.2
11,PNHC,≤ 0.2
12,NLGV,≤ 0.2
13,RAKQ,≤ 0.2
14,RAVG,0.923
15,RAVF,≤ 0.2
16,RAKG,0.937
17,RAKK,≤ 0.2
18,RAVR,≤ 0.2
19,QLEL,≤ 0.2
20,FTDC,≤ 0.2
21,NTWT,≤ 0.2
22,RQNS,0.921
23,RQDP,≤ 0.2
24,RQDN,0.431

row,Variant,one-hybrid fitness for binding parS DNA
1,RQNP,≤ 0.2
2,RQDS,0.977
3,RQNH,0.329
4,PMTF,≤ 0.2
5,IRPV,≤ 0.2
6,RSLM,0.32
7,WKDS,≤ 0.2
8,RSKN,0.443
9,RDKC,0.282
10,RCKC,0.816
11,RSKC,0.943
12,RSKP,≤ 0.2
13,RPKC,≤ 0.2
14,IDNS,≤ 0.2
15,QCDG,≤ 0.2
16,PPSE,≤ 0.2
17,KIGR,≤ 0.2
18,ANCC,≤ 0.2
19,HRKN,≤ 0.2
20,RNKS,0.936
21,RNKN,0.354
22,RNKH,0.219
23,RNVP,≤ 0.2
24,RNYY,0.297

row,Variant,one-hybrid fitness for binding parS DNA
1,RNVY,≤ 0.2
2,RNVS,0.674
3,RNVD,≤ 0.2
4,RNKY,0.543
5,QADL,≤ 0.2
6,QIAH,≤ 0.2
7,YERV,≤ 0.2
8,YMQL,≤ 0.2
9,NLRR,≤ 0.2
10,QKLQ,≤ 0.2
11,RIAG,0.997
12,RIFY,0.462
13,RIAP,≤ 0.2
14,RIAH,0.279
15,RIFG,0.978
16,RIFK,0.283
17,YDMG,≤ 0.2
18,WYYF,≤ 0.2
19,GTPA,≤ 0.2
20,PTAE,≤ 0.2
21,RYPG,0.545
22,RYPN,≤ 0.2
23,RYIK,≤ 0.2
24,RYIG,0.793

row,Variant,one-hybrid fitness for binding parS DNA
1,RYPH,≤ 0.2
2,RYIN,0.269
3,PRFW,≤ 0.2
4,CGQS,≤ 0.2
5,HFIF,≤ 0.2
6,GKTS,≤ 0.2
7,RLNH,0.252
8,RLSS,0.991
9,RLNS,0.932
10,RLHS,0.96
11,RLSN,0.455
12,RLRP,≤ 0.2
13,RLND,≤ 0.2
14,RLRH,0.223
15,RLHP,≤ 0.2
16,RLHH,0.204
17,RLRS,0.875
18,RLSD,≤ 0.2
19,QPVT,≤ 0.2
20,TWLF,≤ 0.2
21,MFNG,≤ 0.2
22,MAAA,≤ 0.2
23,NWPE,≤ 0.2
24,TFVS,≤ 0.2

row,Variant,one-hybrid fitness for binding parS DNA
1,VVQN,≤ 0.2
2,YPYG,≤ 0.2
3,IVTG,≤ 0.2
4,LDGI,≤ 0.2
5,ACHY,≤ 0.2
6,RLWS,1.03
7,RLYN,0.487
8,RLGS,0.981
9,RLLH,0.248
10,RLLS,1.05
11,RLLN,0.44
12,RLGP,≤ 0.2
13,RLGD,≤ 0.2
14,RLYD,≤ 0.2
15,RLWD,≤ 0.2
16,RLWN,0.443
17,RLYS,1.04
18,YVWS,≤ 0.2
19,YNKG,≤ 0.2
20,RRYE,≤ 0.2
21,YFLW,≤ 0.2
22,GWSG,≤ 0.2
23,SAAF,≤ 0.2
24,VKNG,≤ 0.2

row,Variant,one-hybrid fitness for binding parS DNA
1,AELV,≤ 0.2
2,GLPW,≤ 0.2
3,PMAN,≤ 0.2
4,YMPP,≤ 0.2
5,KVPK,≤ 0.2
6,RLDH,≤ 0.2
7,RLDN,0.416
8,RLDS,1.01
9,QGEI,≤ 0.2
10,TFSF,≤ 0.2
11,YFFS,≤ 0.2
12,RGCT,0.51
13,RGCQ,≤ 0.2
14,RGGP,≤ 0.2
15,RGCS,0.595
16,RGWN,≤ 0.2
17,RGCD,≤ 0.2
18,RGWS,0.573
19,RGGS,0.733
20,RGGN,≤ 0.2
21,RGCN,≤ 0.2
22,RGWD,≤ 0.2
23,SEDR,≤ 0.2
24,YADT,≤ 0.2

row,Variant,one-hybrid fitness for binding parS DNA
1,KCCV,≤ 0.2
2,VDHL,≤ 0.2
3,DLCC,≤ 0.2
4,SLAM,≤ 0.2
5,NYMG,≤ 0.2
6,RGIN,≤ 0.2
7,RGSD,≤ 0.2
8,RGQT,0.58
9,RGHF,≤ 0.2
10,RGIS,0.524
11,RGIH,≤ 0.2
12,RGHT,0.519
13,RGSS,0.849
14,RGSN,0.218
15,TPNI,≤ 0.2
16,SATH,≤ 0.2
17,HPWF,≤ 0.2
18,TRNA,≤ 0.2
19,QQAP,≤ 0.2
20,AFMD,≤ 0.2
21,PRPT,≤ 0.2
22,LTYS,≤ 0.2
23,WIST,≤ 0.2
24,RGYT,0.475

row,Variant,one-hybrid fitness for binding parS DNA
1,RGQN,0.249
2,RGQS,0.803
3,RGPT,≤ 0.2
4,RGSY,0.226
5,RGQD,≤ 0.2
6,RGDT,0.371
7,RGST,0.601
8,RGNF,≤ 0.2
9,RGNT,0.609
10,RGRT,0.676
11,LTFV,≤ 0.2
12,QTHV,≤ 0.2
13,HQLT,≤ 0.2
14,QKHC,≤ 0.2
15,SLYD,≤ 0.2
16,GLTA,≤ 0.2
17,CINY,≤ 0.2
18,YKSG,≤ 0.2
